Compound activity from PubChem.
Most compounds without a hit are left out; they make up all but 3.3% or so of the library.
Jurkat NFkB inh: inhibitors of induced NF-kB luciferase reporter, primary screen, TCR NF-kB activation inhibitor project, cell-based, luminescence, uHTS. Jurkat, PMA/ionomycin-induced NF-kB luciferase reporter. inhibition, % at 4 µM. hit rate 0.53% among 330,000; in the data active = inhibition above about 50%
SMARCA2 act: SMARCA2 (BRM) function activators, primary screen, cell-based, luminescence, high throughput | MG213 cells, MMTV-luciferase reporter, dexamethasone, overnight | activation, % at 9.1 µM | hit rate 1% among 370,000 | AID 652017, 2013; in the data active = activation above about 7.8%;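 note: 0% = vehicle wells and 100% = reference activator wells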
Gli-Sufu block: Gli-Sufu pathway antagonists, primary screen, luciferase luminescence, Sufu-KO-LIGHT cells, uHTS | Sufu-KO-LIGHT fibroblasts, Gli luciferase reporter luminescence | hit rate 0.74% among 340,000 | inhibition, % at 5 µM;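 active = inhibition above about 55%, limit read from the data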;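 note: 0% = DMSO-treated cells and 100% = wells with medium but no cells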
esBAF inh: Bmi1 luciferase reporter increase in mESCs, primary screen, esBAF inhibitor project, mouse ES cells, Bmi1 luciferase knock-in, single point. 24 h; 100% = twice the neutral-well signal. reporter increase, % at 12.5 µM. hit rate 2% among 350,000. AID 602393, 2012; in the data active = activation above about 40%;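 note: 0% = median of the plate's neutral control wells and 100% = double that signal; a rise in the Bmi1 reporter signal indicates esBAF inhibition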
697 NFkB inh: inhibitors of PMA/ionomycin-induced NF-kB reporter, 697 cells, primary screen, B-cell NF-kB inhibitor project, cell-based, luminescence, uHTS | 697 B-cell NF-kB luciferase reporter, 16 h | inhibition, % at 4 µM | hit rate 0.33% among 330,000; in the data active = inhibition above about 35%
697 NFkB conf: PMA/ionomycin-induced NF-kB reporter inhibitors, 697 retest, confirmation, B-cell NF-kB inhibitor project, cell-based, luminescence, single concentration; shares compounds with 697 NFkB inh; inhibition, % at 4 µM; 697 B-cell NF-kB luciferase, 16 h; hit rate 35% among 2,000; in the data active = inhibition mostly above about 28%, no sharp cut-off; inactive = mostly below about 22%
Starred values were filed as active, the others as inactive; i = inactive; · = not tested or not shown.

SMILES	Jurkat NFkB inh	SMARCA2 act	Gli-Sufu block	esBAF inh	697 NFkB inh	697 NFkB conf
O=C(c1ccc2c3n(nc2c1)-c1ccccc1CO3)N1CCOCC1	-100	·	-72	-75	-93	·
COc1ccc(NC(=O)c2cc(Cl)ccc2Cl)c([N+](=O)[O-])c1	15	-3	-7	8	5	·
C[C@@H]1CN([C@H](C)CO)C(=O)c2cc(C3=CCCC3)cnc2O[C@H]1CN(C)C(=O)Nc1cccc(F)c1	·	·	·	7	·	·
CC(=C\c1ccccc1)/C=C1/SC(=O)N(CCCC(=O)Nc2ccc(C(=O)O)cc2)C1=O	6	-5	7	-51	75*	70*
Cc1ccc(C)c(-n2nnnc2Sc2nnnn2-c2ccccc2)c1	43	-10	8	-1	35*	33*
N#CC1=C(N)Oc2cc(Nc3ccccc3)ccc2C1c1ccncc1 (stereo not given)	-9	1	0	·	37*	41*
N/C(=N\OC(=O)/C=C/c1ccccc1Cl)c1ccccn1	-113	3	-62	·	-318	-276
CC(C)(C)c1ccc(-c2cc(N)n[nH]2)cc1	-50	-4	7	-57	44*	45*
CCOc1ccccc1NC(=O)C(=O)N/N=C/c1ccc([N+](=O)[O-])cc1	2	-2	36	-3	39*	20
C[C@@H]1CN([C@H](C)CO)S(=O)(=O)c2ccc(-c3cccc(F)c3)cc2O[C@H]1CN(C)S(C)(=O)=O	·	·	·	-3	·	·
O=C(C[C@@H]1C[C@H]2c3cc(NC(=O)C4CCOCC4)ccc3O[C@H]2[C@@H](CO)O1)NC1CCCCC1	·	·	·	4	·	·
COc1cccc(C(=O)Nc2ccc3c(c2)C(=O)N(C)[C@H]2CC[C@H](CC(=O)NCC4CC4)O[C@@H]2CO3)c1	·	·	·	1	·	·
CCOc1ccccc1CNC(=O)c1cc2oc3ccccc3c2n1C	-33	-4	3	7	-359	-163
O=C(C[C@H]1CC[C@@H](NS(=O)(=O)c2ccc(F)cc2)[C@@H](CO)O1)NC1CCC1	·	·	·	-1	·	·
COc1ccc(-c2nsc(SCC(=O)Nc3cc(C)on3)n2)cc1	-34	2	7	-22	43*	30*
Cc1ccc(NC(=S)N/N=C/c2ccc(Cl)c([N+](=O)[O-])c2)cc1	2	0	-16	·	-5	·
O=C(O)c1ccc(N/N=C/c2ccc(-c3ccccc3Cl)o2)cc1	-103	0	-56	·	-250	-107
CCOc1ccc(NC(=O)CCCc2cc(-c3ccc(OCC)cc3)on2)cc1	-16	-4	8	-72	40*	40*
CCO[C@H]1OC(C(=O)NCc2nc3ccccc3[nH]2)=C[C@@H](c2ccccc2)[C@@H]1CCCO	6	-1	-1	-3	15	·
COc1cccc(CNC(=O)[C@H]2[C@H](CO)[C@H]3Cn4c(ccc(-c5ccncc5)c4=O)[C@H]3N2C)c1	·	·	·	-2	·	·
CCn1c(SCC(=O)c2ccc(Cl)cc2)nnc1-c1ccoc1C	-12	-2	1	9	5	·
O=C(NNC(=O)C12CC3CC(CC(Br)(C3)C1)C2)c1ccccc1F	3	-2	12	12	44*	43*
Cc1cc(/C=C2\Cc3ccccc3C2=O)c(C)n1-c1ccccc1	-24	-4	16	·	-310	-193
Cc1ccc(S(=O)(=O)Nc2ccc3c(c2)C(=O)N([C@@H](C)CO)C[C@H](C)[C@H](CN(C)Cc2ccc(Oc4ccccc4)cc2)O3)cc1	·	·	·	-3	·	·
Cc1ccccc1CN(C)CCS(=O)(=O)c1cc(Cl)ccc1Cl	-9	5	-1	-15	36*	3
SMILES	Jurkat NFkB inh	SMARCA2 act	Gli-Sufu block	esBAF inh	697 NFkB inh	697 NFkB conf
O=C1/C(=C/Nc2ccc3c(c2)OCO3)CCc2ccccc21	-58	2	-77	·	-469	-251
CC1CCN(c2ccc(C(=O)OCC(=O)NCCN3C(=O)CSC3=O)cc2[N+](=O)[O-])CC1	2	-2	-8	·	38*	12
O=S(=O)(NCC[C@@H]1CC[C@H](NS(=O)(=O)c2cccc(Cl)c2)[C@H](CO)O1)c1cccc(F)c1	·	·	·	6	·	·
COc1ccccc1OCC(=O)Nc1nc2c(s1)CCCC2	-41	0	-29	26	-276	-162
Cn1cnc(S(=O)(=O)N[C@H]2CC[C@@H](CC(=O)Nc3ccccc3)O[C@@H]2CO)c1	·	·	·	0	·	·
O=C(/C=C/Sc1ccccc1)c1ccccc1	14	8	-24	-2	-295	-268
CN(C)c1ccc(C(O)Cc2nc3ccccc3n2C)cc1 (stereo not given)	-107	1	-22	-25	-269	-289
O=C(NC1CCC1)[C@H]1[C@H](CO)[C@H]2Cn3c(ccc(/C=C/c4ccccc4)c3=O)[C@H]2N1Cc1ccncc1	·	·	·	5	·	·
O=C(c1nn(-c2ccccc2)c(=O)c2ccccc12)N1CCN(c2ccccn2)CC1	0	-3	3	-4	15	·
O=C(NCCCN1CCOCC1)c1cc(-c2cccs2)on1	-24	2	-5	18	48*	24
O=C(OCCc1ccccc1)c1cc(O)c(O)c(O)c1	-49	4	16	-9	i	-233
O=C(C[C@@H]1C[C@@H]2c3cc(NC(=O)Nc4ccccc4)ccc3O[C@@H]2[C@@H](CO)O1)NCC1CC1	·	·	·	0	·	·
CO[C@H]1CC[C@@H]2CCN(C)C(=O)[C@H](C)[C@H](OC)CN(C)C(=O)c3cccc(C#N)c3OC[C@@H]1O2	·	·	·	3	·	·
O=C(C[C@H]1CC[C@H]2[C@@H](COC[C@H](O)CN2Cc2nccs2)O1)NCc1ccc(-c2ccccc2)cc1	·	·	·	14	·	·
CCc1n[nH]c(=S)n1/N=C/c1cc(Br)c(O)c(OC)c1	-1	3	-3	·	36*	-2
Cc1ccc(S(=O)(=O)N(C)C[C@H]2OCCCC[C@H](C)Oc3ccc(NC(=O)Cc4ccccc4)cc3C(=O)N([C@@H](C)CO)C[C@H]2C)cc1	·	·	·	-2	·	·
CC(C)NC(=O)N(C)C[C@@H]1OCCCC[C@H](C)Oc2ccc(NS(=O)(=O)c3ccccc3)cc2C(=O)N([C@H](C)CO)C[C@@H]1C	·	·	·	4	·	·
C[C@@H]1CCCCO[C@@H](CN(C)S(=O)(=O)c2ccc(Cl)cc2)[C@H](C)CN([C@@H](C)CO)C(=O)c2cc(NC(=O)CCCN(C)C)ccc2O1	·	·	·	3	·	·
CC1=CC(C)(C)Nc2ccc(OC(=O)CN3C(=O)c4ccccc4C3=O)cc21	-2	2	12	·	59*	39*
CCc1ccc(Nc2ncc3c(n2)CC(c2ccc(OC)cc2)CC3=O)cc1 (stereo not given)	-7	4	-12	11	-5	·
COc1ccc(NC(=O)Nc2ccc3c(c2)C(=O)N([C@H](C)CO)C[C@@H](C)[C@@H](CN(C)CC2CCCCC2)OCCCC[C@@H](C)O3)cc1	·	·	·	1	·	·
C[C@H](CO)N1C[C@H](C)[C@@H](CN(C)C(=O)Nc2cccc3ccccc23)Oc2c(NC(=O)C3CCOCC3)cccc2C1=O	·	·	·	4	·	·
NC(=O)c1ccc(Br)c(S(=O)(=O)N2CCCCC2)c1	14	0	0	12	4	·
Cn1cnc(S(=O)(=O)N[C@H]2C=C[C@H](CC(=O)Nc3ccc(-c4ccccc4)cc3)O[C@H]2CO)c1	·	·	·	-3	·	·
